Drawing on PubChem BioAssay AID434927 (Sanford-Burnham Center for Chemical Genomics, 2010), this text covers inhibition for 33 molecules.

A number with no mark means an inactive call. Activity calls are given as the source filed them.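 How the source made its calls: active means inhibition above about 23% in any of six single-dose repeats (limit read from the data); inactive means the rest.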

Chain of Intestinal-type alkaline phosphatase (Homo sapiens) (P09923 whole entry, looked up): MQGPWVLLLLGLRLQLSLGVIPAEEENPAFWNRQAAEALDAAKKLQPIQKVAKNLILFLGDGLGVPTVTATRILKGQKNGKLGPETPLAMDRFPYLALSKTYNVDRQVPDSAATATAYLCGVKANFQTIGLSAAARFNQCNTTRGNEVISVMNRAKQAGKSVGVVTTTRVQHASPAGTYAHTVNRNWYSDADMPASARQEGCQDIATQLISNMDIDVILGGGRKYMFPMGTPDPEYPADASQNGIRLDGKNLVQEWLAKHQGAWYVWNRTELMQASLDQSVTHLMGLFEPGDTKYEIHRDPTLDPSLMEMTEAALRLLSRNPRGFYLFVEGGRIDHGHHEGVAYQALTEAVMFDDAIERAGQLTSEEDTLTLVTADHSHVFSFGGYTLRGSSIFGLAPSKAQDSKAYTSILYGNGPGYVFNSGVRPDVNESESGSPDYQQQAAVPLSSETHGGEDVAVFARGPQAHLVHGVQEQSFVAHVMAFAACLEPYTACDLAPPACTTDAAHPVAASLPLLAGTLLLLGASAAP

This assay addresses Intestinal-type alkaline phosphatase (Homo sapiens) (UniProt P09923). Put plainly: suppression of intestinal alkaline phosphatase activity – biochemical, luminescence, single concentration, uHTS hits, confirmation (AID 434927).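 Further: plate controls were DMSO wells with enzyme for no effect and wells lacking enzyme for full effect.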 The following applies: purified human IAP, CDP-Star luminescence, 30 min; at 8.3 µM; active compounds read high.
For the molecule `O=C(N/N=C/c1c(F)cccc1Cl)c1cc(C2CC2)[nH]n1`, the inhibition is 37.7% (active).

Regarding `Cc1nc(Nc2nc3c(c(=O)[nH]2)CCC3)nc2ccccc12`, the inhibition is -77.6%.

`Cc1ccc(O)c(-c2cc(C(=O)NCc3ccc4c(c3)OCO4)[nH]n2)c1`: the inhibition was 19.7% (active).

Turning to `Cc1cccc(SCc2noc(C(=O)NCC3CCCO3)c2C(=O)O)c1` (stereo not drawn), the inhibition is -213%.

As to `Cc1[nH]n(-c2nc(-c3ccccc3F)cc(=O)[nH]2)c(=O)c1CCO`, the inhibition is -39.7%.

Regarding `O=Nc1[nH]c(=O)c(/C=C(\O)c2ccccc2)nc1NO`, the inhibition was -84.9%.

In the case of `CC(NS(=O)(=O)c1ccc(Br)cc1)C(=O)Nc1nc2ccccc2[nH]1` (stereo not drawn), the inhibition was 66.7% (active).

Consider `CCn1nc(C)c(CN2CCC(C(=O)Nc3cccc(-c4cccc(F)c4)c3)CC2)c1C`, for which the inhibition is 50.7% (active).

Turning to `Cc1cccc(-n2ncc3c(NNC(=O)c4ccco4)ncnc32)c1`, the inhibition is -74.5%.

In the case of `CN(Cc1ccccc1)C(=O)c1[nH]cnc1C(=O)Nc1nccs1`, the inhibition is -141%.

On to `CC1Cn2c(nnc2C23CC4CC(CC(C4)C2)C3)S1` (stereo not drawn), for which the inhibition is 95.1% (active).

For the molecule `Cc1c(C(=O)N/N=C/c2c(O)ccc3ccccc23)nnn1-c1nonc1N`, the inhibition was -86.1%.

For `Cc1ccsc1C(=O)NNC(=S)NC1CCCCC1`, the inhibition is 49.4% (active).

Take `Cc1cccn2c(=O)c3cc(C(=O)NC4CCCC4)c(=N)n(C4CCCCC4)c3nc12`: the inhibition was -122%.

As for `CC(C)Oc1ccc(C(=O)Nc2ncn[nH]2)cc1`, the inhibition is -64.7%.

Take `CN(C)c1ccc2nc3c(=O)[nH]c(=O)nc-3n(CC(O)C(O)C(O)CO)c2c1` (stereo not drawn): the inhibition was -87.3%.

`COc1cc(NC(=O)NCC2CCN(Cc3ccccc3Cl)CC2)cc(OC)c1OC`: the inhibition was -142%.

For `COc1ccc(CCN2C(=O)c3ccncc3C2=O)cc1OC`, the inhibition is 67.1% (active).

For `O=C(Cc1ccc(Cl)c(Cl)c1)NNC(=S)NCC1CCCO1` (stereo not drawn), the inhibition is -97.6%.

Take `O=C(CN1CCN(C(=O)N2CCCCC2)CC1)Nc1ccc(F)cc1`: the inhibition was -97.3%.

In the case of `CCOC(=O)c1c(NC(=O)Cn2cc([N+](=O)[O-])cn2)sc2c1CCC2`, the inhibition was -90.5%.

Regarding `O=C(Nc1ccon1)c1nc[nH]c1C(=O)NCc1ccccc1`, the inhibition is 88.5% (active).

For `O=C(CCN1C(=O)/C(=C/c2ccccc2Cl)SC1=S)NNC(=O)c1ccccc1O`, the inhibition is 62.3% (active).

Regarding `Cn1nnnc1N=N/C(=N/Nc1ccccc1)c1ccccc1`, the inhibition was 54.9% (active).

`Cc1cc(NC(=O)c2ccc(N3C(=O)C4C5C=CC(C5)C4C3=O)cc2)no1` (stereo not drawn): the inhibition is -161%.

On to `O=C(NNC(=S)NC1CCCCC1)c1ccccc1Br`, for which the inhibition is -42.5%.

Take `CCC(OC(=O)C1=Cc2ccccc2OC1)C(=O)NC1CCCC1` (stereo not drawn): the inhibition was -52.5%.

Take `CC1=NN(c2nc3ccccc3[nH]2)C(=O)/C1=C/N(C)C`: the inhibition is -57%.

As for `COc1cc(/C=C(\C#N)C(=O)c2ccc(O)c(O)c2)cc(I)c1O`, the inhibition was 40.4% (active).

For `Cc1cc(C(=O)NNC(=O)COc2c(C)cc(Br)cc2C)n[nH]1`, the inhibition was -0.057%.

With `CCOCCCNC(=O)CCC(=O)NNc1nc2ccccc2c2nc(-c3ccccc3)nn12`, the inhibition is 48.4% (active).

For `CCOC(=O)c1c(C)[nH]c(C(=O)N/N=C/c2cc([N+](=O)[O-])ccc2O)c1C`, the inhibition was 29.6% (active).

On to `O=C(/C=C/c1ccc(O)cc1)c1ccc(NC2=C(N3CCCCC3)C(=O)c3ccccc3C2=O)cc1`, for which the inhibition is -0.00319%.

Broadly, the inhibition is the drop in the measured response relative to a control, in per cent.
